Source: PubChem BioAssay AID504806 (National Center for Advancing Translational Sciences (NCATS), 2011)
A number with no mark means an inactive call. Calls of active or inactive are those of the source. Calls come from the whole dose curve; as a rule, active = well fitted activation curve with a large enough effect; inactive = flat fitted curve, though single readings scatter.

Assay: Followup screen of LOPAC molecules that induce DNA re-replication in SW480 adenocarcinoma cells
Conditions: Hoechst nuclear DNA content imaging, 48 h; series mostly up to 46.1 µM; activation (re-replication): at the top concentration
Text: NIH Molecular Libraries Probe Production Network [MLPCN] NIH Chemical Genomics Center [NCGC] MLPCN Grant: Fast Track K99 CA136555 Assay Provider: Melvin DePamphilis, NICHD, NIH Assay Overview Eukaryotic cells normally restrict genome duplication to once per cell division. When this process is aberrant, DNA re-replication occurs when cells reinitiate DNA replication before the first round of replication is complete. DNA re-replication induces the DNA damage response, arrests cell proliferation, and triggers apoptosis. The cell cycle components cyclin A, Cdt-1, Cdc6 and geminin are critical regulators of this process and their misregulation results in DNA re-replication in normal and cancer cells. To identify compounds that induce re-replication in normal cells, an image-based assay was used to measure DNA content of nuclei, as detected by the fluorescent DNA binding dye, Hoechst. Cell nuclei were imaged by a fluorescence scanning plate imager and compounds that induce DNA re-replication were identified by the increase of nuclei with elevated fluorescence intensity.
Assay Protocol Summary For screening, 250 cells in 5 uL/well were dispensed into black clear 1536-well plates (Aurora) using a solenoid-based dispenser. Following transfer of 23 nL compound or DMSO vehicle by a pin tool, the plates were incubated 48 hr at 37 C and 5% CO2. After addition of 1 uL/well Hoescht stain, the plates were incubated 40 min at 37 C, 5% CO2 and total intensity of fluorescent objects (nuclei) were enumerated by an Acumen Explorer Ex3 (TTP LabTech) fluorescence scanning plate imager (405 nm excitation, 500-530 nm emission). Keywords: NIH Roadmap, MLPCN, MLI, MLSMR, qHTS, NCGC, DNA replication, cancer

SMILES	Potency	activation (re-replication) [%]
NCC#Cc1ccccc1	7.55 µM (active)	
COc1cc([C@@H]2c3cc4c(cc3[C@H](O)[C@@H]3COC(=O)[C@H]23)OCO4)cc(OC)c1OC	0.0239 µM (active)	
CC(C)NP(=O)(NC(C)C)OP(=O)(NC(C)C)NC(C)C		-6.9
